Assay results from PubChem BioAssay AID602410 (Johns Hopkins Ion Channel Center, 2012).
About 2,800 (0.82%) of roughly 340,000 compounds were called active.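 How the source made its calls: active means B-score under library mean minus 4 SD, starting fluorescence ratio at most library mean plus 5 SD; inactive means the rest.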 This excerpt belongs to a sample that is enriched for actives.

target: Potassium channel subfamily K member 3 (Homo sapiens) (UniProt O14649); assay: human KCNK3 channel inhibitors, primary screen, CHO cells, FluxOR thallium flux, B-score (AID 602410); conditions: FluxOR fluorescence, at 10 µM; stronger effect = lower value;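 on B-score: more negative B-score means stronger inhibition of thallium flux through KCNK3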
Sequence (O14649 whole entry, looked up): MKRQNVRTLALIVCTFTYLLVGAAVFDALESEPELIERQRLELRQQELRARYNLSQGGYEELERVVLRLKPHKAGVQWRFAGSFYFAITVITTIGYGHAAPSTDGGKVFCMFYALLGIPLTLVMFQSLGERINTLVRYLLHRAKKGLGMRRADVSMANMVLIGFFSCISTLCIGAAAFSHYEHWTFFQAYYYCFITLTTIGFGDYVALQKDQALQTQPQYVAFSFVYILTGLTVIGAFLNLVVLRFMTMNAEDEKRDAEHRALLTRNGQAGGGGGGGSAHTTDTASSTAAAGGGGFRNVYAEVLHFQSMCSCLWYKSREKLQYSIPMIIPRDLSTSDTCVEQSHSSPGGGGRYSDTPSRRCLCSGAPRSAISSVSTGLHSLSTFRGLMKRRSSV

Structure (SMILES)	B-score
CCOC(=O)C1SC2(C(F)(F)C(F)F)CC1(O)c1c(c(OC)c3occc3c1OC)O2 (stereo not given)	-10.9 (active)
CCOC(=O)C(O)(c1ccc(N=Cc2ccccc2O)c(C)c1)C(F)(F)F (stereo not given)	inactive
COc1ccc(C(=O)C2CCCN(Cc3ccc(C)s3)C2)cc1OC (stereo not given)	inactive
CCCCCCN=C(CC)c1c(O)n(CCCC)c(=O)[nH]c1=O	-9.07 (active)
CCCCn1c(O)c(C(CC)=NCc2ccco2)c(=O)[nH]c1=O	inactive
CC(C)c1c(CN(C)C(C)Cc2ccccc2)n(C)n(-c2ccccc2)c1=O (stereo not given)	inactive
CCC(=NCCCO)c1c(O)n(-c2ccc(OC)cc2)c(=O)[nH]c1=O	inactive
COc1ccccc1C1=NCc2nnc(CSC)n2-c2ccc(Cl)cc21	-9.71 (active)
Cc1cc(C(=O)OCC(=O)Nc2c(F)cccc2F)c(C)n1C1CC1	inactive
CCN1CCN(Cc2cc(OC)c3c(c2)OCO3)CC1	inactive
CNCC(O)c1cc(F)c(OCc2ccccc2)c(OCc2ccccc2)c1F (stereo not given)	inactive
CCCCC(=O)N/N=C/c1c(O)n(CC)c(=S)n(CC)c1=O	inactive
CC12CN3CC(C)(CN(C1)C3c1cccs1)C2 (stereo not given)	inactive
COc1ccc(Br)cc1CNCCc1cccc(Cl)c1	inactive
Oc1cc2c(cc1CN1CCN(c3ccccc3)CC1)OCO2	inactive
